Assay results published in PubChem BioAssay (NCI).
Compounds without any hit were thinned out: in the full panel of roughly 83,000, 20% have a hit.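 The endpoint reported here, percent growth, reads 100 for growth as untreated, 0 for no net growth and -100 for all cells dead.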 Active and inactive are the calls of the source. How the source made its calls: active means growth percent below 10; inactive means the rest.

Columns and labels:
Experiment in all cases: NCI-60 one-dose screen, 48 h (100 = growth as untreated, 0 = no growth, -100 = all killed)
[1] = tested on: SR leukemia; details: 10 µM unless noted
[2] = tested on: RPMI-8226 leukemia; details: 10 µM unless noted
[3] = tested on: OVCAR-8 ovarian; details: 10 µM unless noted
[4] = tested on: OVCAR-5 ovarian; details: 10 µM unless noted
[5] = tested on: OVCAR-4 ovarian; details: 10 µM
[6] = tested on: SK-OV-3 ovarian; details: 10 µM unless noted
[7] = tested on: IGROV1 ovarian; details: 10 µM unless noted
[8] = tested on: NCI/ADR-RES ovarian; details: 10 µM unless noted
[9] = tested on: T-47D breast; details: 10 µM unless noted
[10] = tested on: BT-549 breast; details: 10 µM unless noted
[11] = tested on: MDA-MB-435 melanoma; details: 10 µM unless noted
[12] = tested on: SW-620 colon; details: 10 µM unless noted
[13] = tested on: MCF7 breast; details: 10 µM unless noted
[14] = tested on: HCT-116 colon; details: 10 µM unless noted
[15] = tested on: HCC-2998 colon; details: 10 µM unless noted
[16] = tested on: KM12 colon; details: 10 µM unless noted
[17] = tested on: HS 578T breast; details: 10 µM unless noted
[18] = tested on: OVCAR-3 ovarian; details: 10 µM unless noted

Measured: growth

COc1cc(C)cc2oc3oc(=O)c(-c4nc5ccccc5s4)cc3c(=O)c12
inactive: [1] 105% | [2] 94.1% | [3] 86.4% | [4] 89.7% | [5] 96.7% | [6] 111% | [7] 83.2% | [8] 94.4% | [9] 91.2% | [10] 92.7% | [11] 95.3% | [12] 83.9% | [13] 84.7% | [14] 93.4% | [15] 109% | [16] 93.1%

CCN(CC)c1ccc(/C=C/c2ccc3cc(C)ccc3[n+]2CC)cc1
active: [1] -17.6% | [2] -8.91% | [3] 2.3% | [6] -11.6% | [10] 1.38% | [11] -33.3% | [13] 3.46% | [14] 7.53%
inactive: [4] 26.8% | [5] 21.2% | [7] 26.5% | [17] 46.5% | [8] 45.7% | [12] 17.6% | [15] 16.5%

O=C(O)c1cc([N+](=O)[O-])ccc1Br
inactive: [1] 112% | [2] 99% | [3] 101% | [4] 90.8% | [5] 99.2% | [6] 113% | [7] 103% | [17] 106% | [8] 98.1% | [9] 101% | [10] 91.5% | [11] 98.5% | [12] 104% | [13] 95.8% | [14] 99.5% | [15] 104% | [16] 101%

CC(C)C1=NOC(=O)C1=Cc1cn(-c2ccccc2)nc1-c1ccc(Br)cc1
active: [1] -23.1% | [2] -29.6%
inactive: [3] 80.8% | [4] 100% | [5] 98.8% | [6] 99.9% | [7] 72.5% | [17] 70.4% | [8] 101% | [9] 74.8% | [10] 119% | [11] 71.3% | [12] 57.7% | [14] 64.2% | [15] 76.2% | [16] 85.4%

O=[N+]([O-])c1cc([N+](=O)[O-])c(C(F)(F)F)cc1NN=C(c1ccc(O)cc1)c1ccc(O)cc1
active: [3] -49.9% | [4] -6.51% | [6] -23.1% | [8] -19.9% | [9] -6.47% | [13] -10.1% | [14] -82.4% | [15] -55.5%
inactive: [1] 66.1% | [2] 76.4% | [5] 81.3% | [18] 96.3% | [17] 108% | [10] 132% | [11] 99.1% | [12] 106% | [16] 84%

Brc1ccc(-c2nnc3c4[nH]ccc4ncn23)cc1
inactive: [1] 82.1% | [2] 84.4% | [3] 95.3% | [4] 113% | [5] 91.1% | [6] 93.2% | [7] 69.6% | [17] 93.6% | [9] 57.6% | [10] 94.3% | [11] 97.8% | [12] 94% | [13] 75.8% | [14] 86.4% | [15] 96.6% | [16] 73.4%

CCCCOC(=O)c1c(C)[nH]c(/C=C2\N=C(c3ccc[nH]3)C=C2OC)c1C
inactive: [1] 14.5% | [4] 11% | [6] 34.7% | [10] 14.9% | [12] 11.6%
active: [2] -32.1% | [3] 7.7% | [5] 3.84% | [18] -37.6% | [17] -23.2% | [8] 8.85% | [9] -46.1% | [11] -51.1% | [13] -44.2% | [14] -76.1% | [15] -28.1% | [16] -5.76%

CC(C)OC(=O)Nc1cc(F)c(F)cc1F
inactive: [1] 102% | [2] 101% | [3] 100% | [4] 93.5% | [5] 103% | [6] 100% | [7] 95.5% | [17] 101% | [8] 102% | [9] 104% | [10] 104% | [11] 103% | [12] 99.2% | [13] 94.3% | [14] 110% | [15] 101% | [16] 101%

O=C(NCc1ccccc1)C(Cl)Cl
inactive: [1] 95.1% | [2] 101% | [3] 101% | [4] 91.7% | [5] 102% | [6] 101% | [7] 101% | [17] 105% | [8] 104% | [9] 102% | [10] 122% | [11] 103% | [12] 107% | [13] 90.1% | [14] 108% | [15] 107% | [16] 101%

CCOc1ccc2sc(NS(=O)(=O)c3ccc(N)cc3)nc2c1
inactive: [1] 95.4% | [2] 96.5% | [3] 105% | [4] 109% | [5] 105% | [6] 101% | [7] 95.8% | [17] 106% | [8] 113% | [9] 122% | [11] 107% | [12] 115% | [13] 97.4% | [14] 110% | [15] 107% | [16] 105%

N#C/C(=C(/O)CCCO)c1nc2ccccc2c(=O)[nH]1
inactive: [1] 90.9% | [2] 91.1% | [3] 107% | [4] 92.5% | [5] 104% | [6] 105% | [7] 109% | [17] 102% | [8] 95% | [9] 101% | [10] 109% | [11] 168% | [12] 108% | [13] 86.6% | [14] 98.9% | [15] 73.5% | [16] 100%

CCCCCCCCCCCCCCCCCCNC(=S)N/N=C/c1ccc(OC)c(OC)c1
inactive: [1] 81.2% | [2] 89.7% | [3] 101% | [4] 93.8% | [5] 98.5% | [6] 98.5% | [7] 94.2% | [8] 97.3% | [9] 95.8% | [10] 79.9% | [11] 97.4% | [12] 99.2% | [13] 96.8% | [14] 96.9% | [15] 101% | [16] 97.1%

CCOC(=O)C(c1ccccc1)N1C(=O)c2ccccc2C1=O (centres undefined)
inactive: [1] 115% | [2] 98% | [3] 99.7% | [4] 99.7% | [5] 97.7% | [6] 95.4% | [7] 96.5% | [17] 92.3% | [8] 99.3% | [9] 97.3% | [10] 90.3% | [11] 93.1% | [13] 91.4% | [14] 98.5% | [15] 98.4% | [16] 98.8%

CCN(CC)CCCOc1ccc2c(c1)O/C(=C\c1cccc(OC)c1)C2=O
inactive: [1] 63.3% | [2] 96.2% | [3] 90.8% | [4] 95.7% | [5] 94.2% | [6] 115% | [7] 97.7% | [8] 94.8% | [9] 87.6% | [10] 78.4% | [11] 91.9% | [12] 73.9% | [13] 72.8% | [14] 51.8% | [15] 86.7% | [16] 93.2%

O=C(Nc1cc(-c2cccnc2)nc(NCCCN2CCOCC2)n1)c1cc(Br)cc(C(F)(F)F)c1
active: [1] 4.25% | [11] 9.55%
inactive: [2] 30.2% | [3] 58.6% | [4] 81.4% | [5] 62.2% | [6] 92.3% | [7] 63.1% | [17] 54% | [8] 56.6% | [9] 46.4% | [12] 75.4% | [13] 38.6% | [14] 35.7% | [15] 37.8% | [16] 80%

Nc1cc(C(=O)O)[nH]c(=S)n1
inactive: [1] 94.2% | [2] 95% | [3] 101% | [4] 96.1% | [5] 105% | [6] 115% | [7] 95.4% | [17] 98.1% | [8] 100% | [9] 105% | [10] 69.1% | [11] 98% | [12] 101% | [13] 96.2% | [14] 100% | [15] 95.3% | [16] 98.9%

O=C(N/N=C/c1ccc([N+](=O)[O-])cc1)c1ccc(Br)o1
inactive: [1] 106% | [2] 72% | [3] 71.8% | [4] 104% | [5] 99.8% | [6] 79.3% | [18] 121% | [17] 127% | [8] 99.6% | [9] 131% | [10] 109% | [11] 108% | [12] 104% | [13] 71.2% | [14] 99.4% | [15] 107% | [16] 126%
